Glioma ERSR ind: qHTS for Inducers of the Endoplasmic Reticulum Stress Response (ERSR) in Human Glioma: qHTS; U87-MG GRP78 promoter luciferase reporter, 16 h; Potency, µM, for the others: top-dose activation, most hits filed as activators; 420,000 tested, 0.02% active; also: potency is read from the fitted curve at half-maximal effect; series mostly up to about 76 µM; % of control where 0% means no effect; nearly all actives have a fitted effect of over 35% in size
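ERSR induction read as luciferase luminescence (Bright-Glo, 10 min at room temperature) in stably transfected human U87-MG glioma cells exposed to compounds for 16 h, using GRP78 as sensor.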
PI5P4K alpha inh: qHTS for Inhibitors of phosphatidylinositol 5-phosphate 4-kinase (PI5P4K); PI5P4Kalpha enzyme, ADP-Glo luminescence, 60 min; active compounds read low; max response, %; 330,000 tested, 1.2% active; Phosphatidylinositol 5-phosphate 4-kinase type-2 alpha (Homo sapiens), P48426; active = max response of -50% or lower; inconclusive = between -30% and -50%; inactive = -30% or higher; also: value at the top dose of about 77 µM; % is scaled to controls: 0 for no effect and ±100 for the full control effect
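Compounds were pin-transferred onto PI5P4Kalpha and substrate in HEPES pH 7.4 buffer with EGTA, CHAPS and 5% DMSO. ATP (5 microM final) started the reaction, which ran 60 minutes at room temperature before ADP-Glo detection.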
Tb PGK inh: qHTS Assay to Find Inhibitors of Phosphoglycerate Kinase | PGK/GAPDH coupled, Kinase-Glo luminescence, 60 min | Potency, µM (top dose mostly 57.5 µM), for inactives: at the top dose activity change, negative = inhibition, actives largely listed as inhibitors | 380,000 tested, 0.043% active; also: potency is read from the fitted curve at half-maximal effect; % is scaled to controls: 0 for no effect and ±100 for the full control effect; nearly all actives have a fitted effect of over 60% in size
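Luminescent ATP detection (Kinase-Glo Plus) follows a 60-minute room-temperature incubation, with wells lacking PGK as controls. Buffer: 100 mM TEA (pH 7.6), 5 mM MgCl2, 0.01% Tween-20. Coupling enzyme GAPDH (100 nM final) supplies unstable 1,3-BPG in-well.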
FEN1 inh-1: qHTS Assay for the Inhibitors of Human Flap endonuclease 1 (FEN1). 390,000 tested, 0.35% active. P39748. AID 588795, 2011. Recombinant FEN1 flap cleavage, fluorescence, 15 min. Potency, µM (top dose mostly 114 µM), for inactives: top-dose activity change, negative = inhibition, actives largely listed as inhibitors; also: potency is read from the fitted curve at half-maximal effect; % is scaled to controls: 0 for no effect and ±100 for the full control effect; nearly all actives have a fitted effect of over 65% in size
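Concentration–response screening of FEN1 (10 nM): 15 min compound preincubation at room temperature, reaction started with 50 nM substrate and read at 0 and 15 min. Corrected, normalized data were fitted by a four-parameter Hill equation.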
Pin1 inhibitor: qHTS Assay to Find Inhibitors of Pin1. Pin1 FP peptide displacement, HiFluor488, 10 min. 390,000 tested, 0.009% active. Potency, µM (series often up to 115 µM), for inactives: top-dose activity, negative = inhibition, most hits filed as inhibitors. Peptidyl-prolyl cis-trans isomerase NIMA-interacting 1 (Homo sapiens), Q13526; active = well fitted inhibition curve with a large enough effect in the polarisation, with a control signal flat, not every such curve was filed as active; inconclusive = small, poorly fitted or top-dose-only effect, or effect the other way, or a change in a side signal; inactive = no such curve, though single readings can be large or run the other way; the % refers to the polarisation; also: potency is read from the fitted curve at half-maximal effect; % is scaled to controls: 0 for no effect and ±100 for the full control effect
WRN helicase inh: qHTS for Inhibitors of WRN Helicase; Bifunctional 3'-5' exonuclease/ATP-dependent helicase WRN (Homo sapiens), Q14191; WRN helicase unwinding, fluorescent forked duplex, kinetic; Potency, µM (top dose mostly 114 µM), for inactives: at the highest dose activity change, negative = inhibition, most hits filed as inhibitors; 360,000 tested, 0.46% active; AID 651768, 2012; also: potency is read from the fitted curve at half-maximal effect; % is scaled to controls: 0 for no effect and ±100 for the full control effect; nearly all actives have a fitted effect of over 55% in size
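WRN at 20 nM final preincubated with compound 15 min at room temperature; reaction started with 100 nM fluorophore/quencher forked duplex oligonucleotide and 2 mM ATP final. Unwinding followed kinetically by red fluorescence (ex 525, em 598 nm).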
FEN1 inh-2: qHTS Assay for the Inhibitors of FEN1: Confirmatory Assay for Cherry-picked Compounds | shares compounds with FEN1 inh-1 | FEN1 flap cleavage, TAMRA/BHQ2 fluorogenic DNA substrate | Potency, µM, hits mostly inhibitors | 880 tested, 79% active; also: potency is read from the fitted curve at half-maximal effect; nearly all actives have a fitted effect of over 60% in size
* hit, by the source's call; i = inactive; ? = inconclusive; nt = no result shown; [ ] = dose if it differs, or a comment. In the library only some 1.3% were active in any assay of this set; here they are far more common. Unless noted, calls follow the shape of the dose curve; as a rule, active = well fitted curve in the direction sought with a large enough effect; inconclusive = small, poorly fitted or top-dose-only effect, or another doubt; inactive = no such curve, though single readings can be large; an effect the other way counts as inactive or inconclusive.

SMILES | Glioma ERSR ind | PI5P4K alpha inh | Tb PGK inh | FEN1 inh-1 | Pin1 inhibitor | WRN helicase inh | FEN1 inh-2
CC#CCC(C)[C@H](O)/C=C/C1[C@H](O)C[C@@H]2C/C(=C\CCCC(=O)O)C[C@H]12 (stereo not given in full) | -2.1% | nt | nt | nt | nt | nt | nt
Cc1cc2oc3cc(NCCC4CCCN4C)ccc3c(=O)c2cc1C (stereo not given) | -3.6% | -11.6 | -0.7% | 35.5µM* | -0.6% | -28.7% | 33.8*
CN(C)CCCNc1ncnc2ccc(-c3ccc4c(c3)OCO4)cc12 | nt | nt | nt | nt | 2.4% | nt | 30.1*
NCCNc1ncnc2ccc(-c3ccc4c(c3)OCO4)cc12 | nt | nt | nt | nt | ? | nt | 26.9*
CCN(CC)CCC(=O)Nc1cccc2c1C(=O)c1ccccc1C2=O | ? | 1.1 | -3.0% | 15.8µM* | 8.5% | ? | 6.01*
CCOc1ccc(Nc2c3ccccc3nc3ccccc23)cc1 | 5.5% | 4.1 | -1.5% | 44.7µM* | -3.5% | ? | 42.6*
COc1cc(CN2CCC3(CCC(CNC(=O)c4cc(C)nn4C)O3)CC2)ccc1F (stereo not given) | 1.1% | nt | nt | nt | nt | nt | nt
COc1ccc(O)c(C2Nc3ccccc3C(=O)N2Cc2ccccc2)c1 (stereo not given) | nt | nt | nt | nt | 1.0% | nt | nt
COC(CNC(=O)c1cccnc1)OC | -5.3% | -0.3 | 3.2% | -2.0% | -6.4% | 9.3% | nt
O=C(N/N=C/c1cccnc1)c1cc(O)c(O)c(O)c1 | -0.4% | -22.1 | -1.2% | 3.98µM* | ? | ? | 6.01*
NNC(=O)c1oc2nc(-c3ccco3)cc(-c3ccco3)c2c1N | -2.2% | -25.7 | -5.5% | 50.1µM* | 105.6% | ? | 37.9*
O=C(O)C1CCN(c2ncc(-c3ccc4c(c3)OCCCO4)s2)CC1 | nt | nt | nt | nt | 2.0% | nt | nt
NCCCCNc1ncnc2ccc(-c3ccc4c(c3)OCO4)cc12 | nt | nt | nt | nt | 1.9% | nt | 30.1*
O=C1C=CC(=O)N1c1ccc(O)cc1 | -14.5% | -19.1 | -0.4% | -33.4% | 6.4% | -7.6% | nt
C[C@](N)(Cc1ccc(O)cc1)C(=O)O | -2.9% | nt | nt | -4.7%[57.1 µM] | nt | nt | nt
CCOC(=O)C1=C(COC(=O)c2sccc2C)NC(=O)NC1C (stereo not given) | -2.5% | 1.5 | 1.4% | 13.9% | 3.6% | 9.7% | nt
CCOc1cc(/C=C(\C#N)C(=O)Nc2cccc(C(=O)O)c2)ccc1OCc1ccccc1Cl | 1.5% | 1.4 | -23.2% | ? | ? | -6.2% | ?
O=C(O)c1cc2ccc(O)cc2oc1=O | -5.3% | -3.5 | 8.9% | nt | nt | -7.8% | nt
Nc1c(C(=O)N/N=C/c2cccnc2)oc2nc(-c3ccco3)cc(-c3ccco3)c12 | -1.2% | -11.8 | -0.9% | -13.6% | ? | -28.0% | nt
COc1cccc(NC(=O)Nc2cc(-c3cn4cccnc4n3)ccc2C)c1 | -4.4% | nt | -4.6% | -2.4% | 19.0% | nt | nt
NC(=O)c1ccc2c(=O)c(O)c(-c3cc(Cl)c(N)c(Cl)c3)[nH]c2c1 | -4.9% | -6.4 | i | 56.2µM* | ? | ? | 37.9*
Cc1cc(C)nc(/N=C(\N)Nc2ccc3c(c2)OCCO3)n1 | -1.4% | -8.4 | -2.7% | 79.4µM* | 2.9% | 17.3%[57.1 µM] | 67.5*
